The panel holds about 83,000 compounds, 20% with a hit somewhere; the sample as a whole holds those more often.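 Method: cells in 96-well plates; compound added at one concentration; 48 h incubation; percent growth measured; values under 10 scored active.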 The source made the active and inactive calls.
What follows are compounds tested on OVCAR-3 ovarian (assay: NCI-60 one-dose screen, 48 h (100 = growth as untreated, 0 = no growth, -100 = all killed)). Settings: 10 µM.
Description: Growth inhibition of the OVCAR-3 human tumor cell line is measured as a screen for anti-cancer activity. Cells are grown in 96 well plates and exposed to the test compound for 48 hours. Compounds are tested at a single concentration, which is 10^-5 M for most compounds. The reported endpoint is percent growth (GI% or GIPRCNT), where numbers from 0 - 100% represent growth inhibition, and numbers from -100% - 0 represent cell death. For example, a value of 40 represents 60% growth inhibition. A value of 0 means no net growth occurred over the course of the experiment. A value of -40 indicates 40% of cells at the beginning of the experiment died by the end of the experiment. A value of -100 means all cells are dead at the end of the experiment.
NCI-60 Human Tumor Cell Lines Screen was performed using the standard one-dose NCI protocol, which is described in more detail at https://dtp.cancer.gov/discovery_development/nci-60/default.htm.
Compounds with GIPRCNT values below 10 were considered active. Activity score was based on GIPRCNT using the following formula: […]
Score is 0 for GIPRCNT values of 100 or above, 50 for GIPRCNT values of 0, and 100 for GIPRCNT values of -100.
For `CC1=NN(c2ccccc2)C(=O)/C1=C\N1CC(=O)NC1=S`, the growth was 111% (inactive).
For `COc1nc(N)nc2c1ncn2C1OC(CO)CC1O` (stereo not given), the growth was 118% (inactive).
`CCN(CC)C(=O)/C=C(/C)c1ccccc1` was tested, and the growth was 111% (inactive).
`COc1cc(C2NC(=O)C(C#N)=C(Nc3cccc(C)c3)S2)ccc1O` (stereo not given) was tested, and the growth was 106% (inactive).
In the case of `Cc1ccc(C(=O)NC2c3ccccc3Oc3ccccc32)cc1`, the growth is reported as 31.6% (inactive).
With `CSC[C@H](NC(=O)COc1cccc2cnccc12)C(=O)NC(Cc1ccccc1)C(O)C(=O)N1CSC[C@H]1C(=O)NC(C)(C)C` (stereo not given in full) the growth was 101% (inactive).
For `CC(=O)Oc1ccc(Br)cc1C(=O)O`, the growth was 111% (inactive).
In the case of `CCOC(=O)C/C(C)=N\O`, the growth is reported as 99.9% (inactive).
For `O=C(Nc1ccccc1)OCCc1ccccc1`, the growth was 118% (inactive).
`COc1ccc2c(c1)CCc1c-2n[nH]c1-c1[nH]nc2c1CCc1cc(OC)ccc1-2` was tested, and the growth was 41.3% (inactive).
`O=[N+]([O-])c1ccc(CO)cc1` was tested, and the growth was 113% (inactive).
`N#CC(=Nc1cccc(F)c1)C1=C(O)c2ccccc2C1=O` was tested, and the growth was 92.7% (inactive).
With `O=C(O)CCCc1ccccc1` the growth was 121% (inactive).
In the case of `O=C(O)/C=C/c1ccc2c(c1)CCC2`, the growth is reported as 117% (inactive).
`COc1ccc2c(NCCCCCCCCNc3c4ccccc4nc4cc(OC)ccc34)c3ccccc3nc2c1` was tested, and the growth was -100% (active).
With `CC(=O)Nc1cccc(Cl)c1C` the growth was 102% (inactive).
`O=C(/C(=N/O)c1ccccc1)c1ccccc1` was tested, and the growth was 116% (inactive).
For `CC(=O)c1ccc(C)c(N)c1`, the growth was 108% (inactive).
For `COC(=O)c1cccc(Br)c1`, the growth was 121% (inactive).
`CC(=O)Nc1ccc(NC(C)=O)c2c1C(=O)c1ccccc1C2=O` was tested, and the growth was 104% (inactive).
`CC(C)(C)n1nc(C2CC2)c(Br)c1NC(=O)c1ccccc1F` was tested, and the growth was 117% (inactive).
`NC(N)=Nc1cc2ccccc2c2ccccc12` was tested, and the growth was 73.1% (inactive).
With `Cc1ccc(C(O)C2CC2)cc1` (stereo not given) the growth was 106% (inactive).
With `CC(C)=C(NC(=O)c1ccccc1)C(=O)O` the growth was 107% (inactive).
`CC1=C(/C=C/C(C)=C/C=C/C(C)=C/CO)C(C)(C)CCC1` was tested, and the growth was 109% (inactive).
`COc1cc(CCN=Cc2ccccc2O)c([N+](=O)[O-])cc1OC` was tested, and the growth was 101% (inactive).
In the case of `Cc1cc(C)cc(NCCC#N)c1`, the growth is reported as 105% (inactive).
`Brc1cnc2ccccc2c1` was tested, and the growth was 99.7% (inactive).
For `O=C(O)c1cccc([N+](=O)[O-])c1`, the growth was 109% (inactive).
`O=c1cc(-c2ccccc2)[nH]c(=S)[nH]1` was tested, and the growth was 106% (inactive).
With `O=C(O)CCC(=O)OC(C1CO1)C(OC(=O)CCC(=O)O)C1CO1` (stereo not given) the growth was 103% (inactive).
`Cc1cc(N)c(S(=O)(=O)O)c(N)c1` was tested, and the growth was 112% (inactive).
With `CC1CC(O)C2C3(C)CCCC2(COC3=O)C12CCC1(CCOC1=O)O2` (stereo not given) the growth was 110% (inactive).
With `CCO/C=C1\SC(=S)N(c2cccc(C)c2)C1=O` the growth was 104% (inactive).
For `CCCCC(CC)COC(C)=O` (stereo not given), the growth was 105% (inactive).
In the case of `COC(=O)Nc1nc2ccc(C(=O)c3cccs3)cc2[nH]1`, the growth is reported as -7.19% (active).
`Oc1ccccc1O` was tested, and the growth was 92.3% (inactive).
For `C#C[C@H]1CCCCCC1O` (stereo not given in full), the growth was 113% (inactive).
With `O=C(OCC(O)C1OC(c2ccccc2)OC(COC(=O)c2ccccc2)C1O)c1ccccc1` (stereo not given) the growth was 118% (inactive).
For `COc1cc(C(N)=O)cc(OC)c1OC`, the growth was 117% (inactive).

— PubChem BioAssay (NCI)
